PubChem BioAssay (NCATS)
Where “and” joins values, the source holds several entries; their conditions need not be identical. Equal values may be shown once. Inconclusive results are not listed. Where a call stands in place of a potency, no number is given. Unmarked numbers belong to inactive results. Calls of active or inactive are those of the source. Calls follow the shape of the dose curve; as a rule, active = well fitted curve in the direction sought with a large enough effect; inconclusive = small, poorly fitted or top-dose-only effect, or another doubt; inactive = no such curve, though single readings can be large; an effect the other way counts as inactive or inconclusive.

Tests used:
[1] = target: Cellular tumor antigen p53 (Homo sapiens) (UniProt P04637); experiment: Primary qHTS for small molecule compounds that upregulate eGFP-tagged delta133p53alpha (in N-terminal) cells. (AID 2060322); details: NCI-H358 eGFP-delta133p53alpha fluorescence, 24 h; activation: hits give high values; also: nearly all actives have a fitted effect of over 75% in size; also: potency is read from the fitted curve at half-maximal effect
Cellular tumor antigen p53 (Homo sapiens), sequence (P04637 whole entry, looked up): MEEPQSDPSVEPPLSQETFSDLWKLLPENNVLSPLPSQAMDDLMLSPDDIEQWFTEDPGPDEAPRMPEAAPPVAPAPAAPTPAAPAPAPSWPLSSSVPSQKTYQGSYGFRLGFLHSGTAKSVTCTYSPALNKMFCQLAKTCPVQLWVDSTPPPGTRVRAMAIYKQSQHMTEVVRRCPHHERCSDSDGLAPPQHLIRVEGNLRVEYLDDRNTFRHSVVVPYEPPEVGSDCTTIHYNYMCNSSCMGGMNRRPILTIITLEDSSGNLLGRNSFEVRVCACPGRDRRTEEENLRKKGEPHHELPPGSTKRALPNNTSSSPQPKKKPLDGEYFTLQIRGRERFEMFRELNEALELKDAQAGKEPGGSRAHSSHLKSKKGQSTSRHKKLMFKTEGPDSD
Procedure, shortened: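 NCI-H358 cells pre-induced 24 h with 10 ng/ml doxycycline to express N-terminal eGFP-delta133p53alpha, then dosed 24 h at 37C without doxycycline; fixed, Hoechst-stained, GFP intensity by laser scanning cytometry, normalized to DMSO (0%) and 57.5 uM 5-azacytidine (100%).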

[2] = target: Aldehyde dehydrogenase, mitochondrial (Homo sapiens) (UniProt P05091); experiment: qHTS for Inhibitors of the Aldehyde Dehydrogenase Family (ALDH2) Primary screen (AID 2061308); details: ALDH2 enzyme inhibition qHTS, 1536-well; series mostly up to 56 µM; also: nearly all actives have a fitted effect of over 55% in size
[3] = target: Retinaldehyde dehydrogenase 3 (Homo sapiens) (UniProt P47895); experiment: qHTS for Inhibitors of the Aldehyde Dehydrogenase Family (ALDH1A3) Validation screen (AID 2061312); details: ALDH1A3 enzyme inhibition qHTS validation, fluorescence; series mostly up to 84.7 µM; also: nearly all actives have a fitted effect of over 45% in size
[4] = target: Retinaldehyde dehydrogenase 3 (Homo sapiens) (UniProt P47895); experiment: qHTS for Inhibitors of the Aldehyde Dehydrogenase Family (ALDH1A3) Primary screen (AID 2061315); details: ALDH inhibition qHTS; series mostly up to 56 µM

Structure (SMILES) | activation [1] | Potency [2] | Potency [3] | Potency [4] | Potency [1]
CC1CC(OC(=O)C(O)c2ccccc2)CC(C)(C)C1 (stereo not drawn) | 1.43% | inactive | inactive | inactive | –
CC(F)(F)CN1CCOc2c(nn(-c3ccccc3Cl)c2-c2ccc(Cl)cc2)C1=O | 10% | inactive | inactive | inactive | –
O=C(CC(c1ccccc1)c1ccccc1)N1CCN(C(c2ccccc2)c2ccccc2)CC1 | 2.86% | inactive | inactive | inactive | –
CCC1(O)CC2c3cc(OC)c(OC)cc3CCN2CC1CC(C)C (stereo not drawn) | 3.82% | inactive | inactive | inactive | –
CN1CCN(Cc2ccc(NC(=O)Cc3ccc(Oc4cc(NC(=O)C5CC5)ncn4)cc3)cc2C(F)(F)F)CC1 | – | inactive | inactive | inactive | 6.75 µM (active)
c1ccc(-c2csc(N3CCOCC3)n2)cc1 | -7.16% | inactive | inactive | inactive | –
CC(C)(C)C(=O)C(Oc1ccc(Cl)cc1)n1ccnc1 (stereo not drawn) | -37.9% and -2.39% | inactive | inactive | inactive | –
